The values that follow come from the supplement of paper PMC6555819.

The subject of this assay is VDR homodimer (NR concentration 270 nM). Briefly: PBM binding z-score (relative to random genomic background probes); higher = stronger binding; sequences stand for … in GC…GCGATTGACAGCGTAGAATGAAGG
In short, it runs like this: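 Each nuclear receptor dimer, without ligand, was incubated for 1 h on custom Agilent 4×180K protein-binding microarrays. Binding was detected with antibodies against each partner (one per run), and scanned fluorescence was regression-normalized. The binding z-scores are referenced to random human genomic background probes.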
Turning to CAAACTAGGTCACCGGAAGGTCAAGGTCCGCATG, the PBM binding z-score turned out to be 3.16.

Turning to TGAACGAGGTTATAAGATCAGGGAACGTTGCAAA, the PBM binding z-score was found to be 0.372. Regarding ACTAGTTGGTCAGCTGAGGTCTCACACAATTCGG, the PBM binding z-score is -0.0195. As to CAAACTAGGTAACGAAAGGTCAAAGTCGAATGAC, the PBM binding z-score worked out at 2.25.

On to CCTATTAGTTGACCATAAGGGCAACCGAAGCTCG, for which the PBM binding z-score worked out at 1.07. TCGAGTAGGTAAGTCGGGGCATTCAGCCAACATA displayed a PBM binding z-score of -0.05. CGAACGAGGGCATGAATTGATAGCAAATGCCGAT yielded a PBM binding z-score of 0.297. In the case of TCACCAAGGTGAGCTGAGGTCGTTGATCCAACTC, the PBM binding z-score turned out to be 1.64.

ACAGACAGGTGAGTGAAGGTAACTCAGCTGGACG gave a PBM binding z-score of -0.355. The sequence ACTAGCAGGCCGAGGGTCACTCAAGATTAGTCCG gave a PBM binding z-score of 0.527. Next, CCTATTAGTTGACCATAAGGACAACCGAAGCTCG: 1.1. In turn, AGTCAAAGTTCACTAGGTACCGTAAGATTCAGCT gave a PBM binding z-score of 3.97. GCTTACGGGTCAAAGGTTATAGAATGAATAGAAT displayed a PBM binding z-score of 1.96. In turn, ATCTCTAGGTAACAAGTTCTGTGAAAGAGAGGAC had a PBM binding z-score of 0.424. For the sequence ATCTTTAGGTAAAAGTTCAGTGAATCCCGAGGAT, the PBM binding z-score was 1.63.

Regarding CAAACTAGGTCAAGAGGTCAAAATCCGCTTCCCG, the PBM binding z-score amounted to 3.18. As to ACTAGCAGGCCAAGTTTGGGTCAGTCAAACAAAG, the PBM binding z-score was -0.265.

In turn, TCTCGGAGGACACGAAAGGTCAGATCTCGACATC gave a PBM binding z-score of 1.13.
